The campaign covered roughly 39,000 compounds. About 3,300 (8.5%) were called active. The sample holds actives, similar compounds and a random draw of the others, so the mix is not that of the screen.
system: HepG2; test: cytotoxicity call (relative viability < 0.9); settings: 10 µM

Structure (SMILES)	cytotoxicity call
COc1ccc(NC(=O)N(C)C[C@H]2OCCCC[C@@H](C)Oc3ccc(NS(=O)(=O)c4ccc(F)cc4)cc3C(=O)N([C@@H](C)CO)C[C@@H]2C)cc1	inactive
C[C@H]1CCCCO[C@H](CN(C)S(=O)(=O)c2cccs2)[C@@H](C)CN([C@@H](C)CO)C(=O)c2cc(NC(=O)Nc3ccc(F)cc3)ccc2O1	inactive
C[C@@H]1OC2=C(Cl)C(=O)N3CCC[C@H]3C[C@@]21O	inactive
CC(C)C(=O)Nc1ccc([N+](=O)[O-])c(C(F)(F)F)c1	active
O=C(C[C@H]1C=C[C@@H](NC(=O)CN2CCOCC2)[C@@H](CO)O1)NCCc1ccccc1	inactive
CCn1cc(C(=O)O)c(=O)c2ccc(C)nc21	inactive
C[C@@H]1CN([C@@H](C)CO)C(=O)c2cc(NS(=O)(=O)c3cn(C)cn3)ccc2O[C@H]1CN(C)S(C)(=O)=O	active
CCCN1C[C@H](C)[C@@H](OC)CN(C)C(=O)c2cc(NS(=O)(=O)c3cn(C)cn3)ccc2OC[C@H]1C	inactive
COCCOC(=O)N1C(=O)[C@@]2(c3cc(C#CCC(C(=O)OC)C(=O)OC)ccc31)[C@H](c1ccc(OCCO)cc1)N1[C@H](c3ccccc3)[C@H](c3ccccc3)OC(=O)[C@H]1[C@@H]2C(=O)N1CCCCCCC1	inactive
C[C@H](CO)N1C[C@H](C)[C@@H](CN(C)S(=O)(=O)c2ccccc2)Oc2ccc(NC(=O)CCC(F)(F)F)cc2CC1=O	inactive
C[C@H](CO)N1C[C@H](C)[C@@H](CN(C)S(=O)(=O)c2ccc(C#N)cc2)OCc2cnnn2CCCC1=O	inactive
C[C@@H]1CN([C@@H](C)CO)C(=O)Cc2cc(NC(=O)Nc3ccc(F)cc3)ccc2O[C@H]1CN(C)Cc1ccc(C(=O)Nc2ccccc2N)cc1	inactive
COc1ccc(CN(C)C[C@@H]2Oc3c(NS(=O)(=O)c4cn(C)cn4)cccc3C(=O)N([C@H](C)CO)C[C@H]2C)cc1	inactive
COc1ccc2nc(S(=O)Cc3ncc(C)c(OC)c3C)[nH]c2c1 (stereo not given)	inactive
C[C@@H]1CCCCO[C@H](CN(C)CC2CCCCC2)[C@H](C)CN([C@@H](C)CO)C(=O)c2cc(NS(=O)(=O)c3ccc(F)cc3)ccc2O1	inactive
C[C@H](CO)N1C[C@H](C)[C@H](CN(C)Cc2ccc(-c3ccccc3)cc2)Oc2ccc(NS(=O)(=O)c3ccc(Cl)cc3)cc2C1=O	active
C[C@@H]1CN([C@@H](C)CO)C(=O)c2cccc(NS(=O)(=O)c3ccccc3)c2O[C@H]1CN(C)Cc1ccc(-c2ccccc2)cc1	inactive
O=C(C[C@@H]1C[C@H]2c3cc(NC(=O)c4ccc5c(c4)OCO5)ccc3O[C@H]2[C@@H](CO)O1)NCc1ccc(Oc2ccccc2)cc1	inactive
C[C@@H]1CCCCO[C@H](CN(C)C)[C@H](C)CN([C@H](C)CO)C(=O)c2cc(NC(=O)Nc3cccc4ccccc34)ccc2O1	inactive
COc1ccccc1CNC(=O)C[C@@H]1C[C@@H]2c3cc(NC(=O)Cc4ccncc4)ccc3O[C@@H]2[C@@H](CO)O1	inactive
COCC(=O)Nc1ccc2c(c1)C(=O)N(C)C[C@@H](OC)[C@H](C)CN(C(=O)Cc1ccccn1)[C@H](C)CO2	inactive
COc1ccc2c(c1)C(=O)C(=O)N2	inactive

Structure (SMILES)	cytotoxicity call
C[C@@H]1CCCCO[C@@H](CN(C)Cc2ccc(Cl)c(Cl)c2)[C@@H](C)CN([C@H](C)CO)C(=O)c2cc(NC(=O)CCC(F)(F)F)ccc2O1	inactive
COc1ccc(NC(=O)Nc2cccc3c2O[C@H](CN(C)Cc2ccc(C(F)(F)F)cc2)[C@@H](C)CN([C@@H](C)CO)C3=O)cc1	inactive
C[C@@H]1CCCCO[C@H](CN(C)C(=O)Nc2ccc(F)cc2)[C@H](C)CN([C@H](C)CO)C(=O)c2cc(NC(=O)Nc3ccc(C(F)(F)F)cc3)ccc2O1	inactive
C[C@H]1CCCCO[C@H](CN(C)S(=O)(=O)c2cccs2)[C@@H](C)CN([C@@H](C)CO)C(=O)c2cc(NC(=O)Nc3ccccc3)ccc2O1	inactive
Cn1cnnc1Sc1c([N+](=O)[O-])ncn1C	inactive
C[C@H]1CN([C@@H](C)CO)C(=O)c2cccc(NC(=O)c3nc4ccccc4s3)c2O[C@H]1CN(C)C(=O)Nc1cccc2ccccc12	inactive
C[C@H](CO)N1C[C@H](C)[C@@H](CN(C)Cc2ccc(-c3ccccc3)cc2)Oc2ccc(NC(=O)Nc3cccc4ccccc34)cc2CC1=O	inactive
CC(C)=CCCC(C)=CCCC(C)=CCO [trans,trans-FARNESOL ]	inactive
C[C@H]1CN([C@@H](C)CO)C(=O)Cc2cc(NC(=O)Cc3cn(C)c4ccccc34)ccc2O[C@@H]1CN(C)Cc1ccc(-c2ccccc2)cc1	inactive
C[C@H](CO)N1C[C@H](C)[C@@H](CN(C)Cc2ccc(C(F)(F)F)cc2)OCCCC[C@H](C)Oc2ccc(NC(=O)Cc3ccccc3)cc2C1=O	active
Cc1ccc(S(=O)(=O)Nc2ccc3c(c2)C(=O)N([C@H](C)CO)C[C@H](C)[C@H](CN(C)Cc2ccc(Cl)c(Cl)c2)OCCCC[C@@H](C)O3)cc1	active
C/C=C/c1ccc2c(c1)O[C@H](CN(C)S(=O)(=O)c1ccccc1OC)[C@H](C)CN([C@H](C)CO)S2(=O)=O	inactive
C[C@@H]1CN([C@H](C)CO)C(=O)c2cccc(NC(=O)C3CC3)c2O[C@@H]1CN(C)S(=O)(=O)c1ccc(F)cc1	inactive
C[C@H](CO)N1C[C@H](C)[C@@H](CN(C)Cc2ccc(Oc3ccccc3)cc2)Oc2ccc(NC(=O)Cc3ccccc3)cc2C1=O	inactive
COc1cc2c(cc1OC)CN(CCc1ccc(NC(=O)c3cc(OC)c(OC)cc3NC(=O)c3cnc4ccccc4c3)cc1)CC2	active
C[C@H](CO)N1C[C@H](C)[C@@H](CN(C)CC2CC2)Oc2c(NS(=O)(=O)c3ccccc3)cccc2C1=O	inactive
Cc1ccc(S(=O)(=O)Nc2ccc3c(c2)C(=O)N([C@@H](C)CO)C[C@H](C)[C@@H](CN(C)C(=O)C2CCCCC2)OCCCC[C@@H](C)O3)cc1	active
Clc1nccc2ccccc12	inactive
CN(C)CCNC(=O)c1ccccn1	inactive
COc1ccc2c3c(n(c2c1)C)[C@H](CO)N(C[C@]13CCN(CC1)C(=O)c1cccnc1)C(=O)c1cccnc1	inactive
C[C@H](CO)N1C[C@H](C)[C@@H](CN(C)Cc2ccc(C(=O)O)cc2)Oc2ccc(NC(=O)Nc3cccc4ccccc34)cc2CC1=O	inactive
C[C@H]1CN([C@@H](C)CO)C(=O)c2cc(NS(=O)(=O)c3ccccc3)ccc2O[C@@H]1CN(C)C(=O)Nc1cccc2ccccc12	inactive

Structure (SMILES)	cytotoxicity call
CO/N=C(\C(=O)N[C@@H]1C(=O)N2C(C(=O)O)=C(CSC(=O)c3ccco3)CS[C@H]12)c1csc(N)n1	inactive
Cc1c2oc3c(C)ccc(C(=O)N[C@@H]4C(=O)N[C@@H](C(C)C)C(=O)N5CCC[C@H]5C(=O)N(C)CC(=O)N(C)[C@@H](C(C)C)C(=O)O[C@@H]4C)c3nc-2c(C(=O)N[C@@H]2C(=O)N[C@@H](C(C)C)C(=O)N3CCC[C@H]3C(=O)N(C)CC(=O)N(C)[C@@H](C(C)C)C(=O)O[C@@H]2C)c(N)c1=O	active
C[C@@H]1CCCCO[C@@H](CN(C)Cc2ccc(Cl)c(Cl)c2)[C@@H](C)CN([C@H](C)CO)C(=O)c2cc(NC(=O)C3CCCCC3)ccc2O1	active
COCC(=O)N1C[C@H](C)[C@H](OC)CN(C)C(=O)c2cc(NC(=O)Nc3cccc(F)c3)ccc2OC[C@@H]1C	inactive
COCCNC(=O)C[C@@H]1CC[C@@H]2[C@H](COC[C@@H](O)CN2C(=O)Nc2ccccc2OC)O1	inactive
CCCCCS(=O)(=O)CCCCCCCCCCn1c(-c2ccc(O)cc2)c(C)c2cc(O)ccc21	active
O=C(C[C@H]1CC[C@@H]2[C@H](COC[C@H](O)CN2C(=O)c2cccnc2)O1)NCc1ccc(-c2ccccc2)cc1	inactive
O=C(C[C@H]1C[C@@H]2c3cc(NC(=O)c4ccc5c(c4)OCO5)ccc3O[C@@H]2[C@@H](CO)O1)NCC(F)(F)F	inactive
COc1cc2ccnc(CCCN)c2cc1OC	inactive
COc1ccccc1S(=O)(=O)N1C[C@@H](O)COC[C@@H]2O[C@@H](CC(=O)O)CC[C@H]21	inactive
Cc1ccc(-c2ccc(OC(=O)c3ccccc3F)cc2)cc1	inactive
C[C@@H]1CN([C@@H](C)CO)C(=O)c2cc(NC(=O)c3ccncc3)ccc2O[C@@H]1CN(C)S(=O)(=O)c1cccs1	inactive
Clc1ccc(CSc2nc3ccccc3s2)cc1	inactive
C[C@H]1CN([C@@H](C)CO)C(=O)Cc2cc(NC(=O)Cc3cn(C)c4ccccc34)ccc2O[C@H]1CN(C)S(=O)(=O)c1cn(C)cn1	inactive
Cn1cnc(S(=O)(=O)N[C@H]2CC[C@H](CC(=O)NCC3CC3)O[C@@H]2CO)c1	inactive
COc1ccc(CN(C)C[C@@H]2Oc3ccc(NC(=O)Nc4ccc(C(F)(F)F)cc4)cc3C(=O)N([C@H](C)CO)C[C@H]2C)cc1	active
COCC(=O)NC1CCN(C2CCNCC2)CC1	inactive
COCC(=O)N1C[C@H](C)[C@H](OC)CN(C)C(=O)c2cc(NC(=O)Nc3cccc(F)c3)ccc2OC[C@H]1C	inactive
C[C@H](CO)N1C[C@H](C)[C@@H](CN(C)S(=O)(=O)c2ccc(F)cc2)Oc2ccc(NS(=O)(=O)c3ccccc3)cc2CC1=O	inactive
COc1ccc(NC(=O)N(C)C[C@@H]2Oc3ncc(Br)cc3C(=O)N([C@H](C)CO)C[C@@H]2C)cc1	inactive
COc1ccc(CN(C)C[C@@H]2Oc3ccc(NC(=O)Nc4ccc(C(F)(F)F)cc4)cc3C(=O)N([C@@H](C)CO)C[C@H]2C)cc1	active

From the antibiotic and cytotoxicity screens of Wong et al. (2023)
